Screens as filed in PubChem.
An excerpt weighted towards active compounds, which were near 20% of everything screened.
HCMV inh – qHTS Assay for inhibitors of the human cytomegalovirus (HCMV); HFF cells, HCMV-luciferase reporter, 72 h; hits give low values; activity change, negative = inhibition, % at 57.5 µM; 4.5% of 410,000 active; AID 1259415, 2018; in the data active = activity change below about -60%; inconclusive = no clear call, values can overlap the other calls; inactive = above about -39%; note: % is set by controls: 0 for no effect and ±100 for the full control effect
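Compounds were evaluated in HFFs infected with an HCMV luciferase reporter virus (MOI 1 PFU/cell). Luciferase in lysates collected 72 h post infection served as the replication measure.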
Cycloheximide cs – Cycloheximide Counterscreen for Small Molecule Inhibitors of Shiga Toxin; cell reporter, cycloheximide protein synthesis inhibition counterscreen; max response, %; 12% of 300,000 active; in the data active = max response mostly above about 13%, no sharp cut-off; inactive = mostly below about 14%; note: read at 38.3 µM for the half of the compounds with a filed dose; 0% is about no effect
Pf growth 96h – Primary qHTS for delayed death inhibitors of the malarial parasite plastid, 96 hour incubation; P. falciparum luciferase reporter growth, 96 h; AID 504834, 2011; Potency, µM (titrated, usually from 28.7 µM), for inactives: top-dose activity change, negative = inhibition, actives largely listed as inhibitors; 6.9% of 320,000 active; note: potency is the fitted concentration of half-maximal effect; % is set by controls: 0 for no effect and ±100 for the full control effect
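Plates of compound plus infected erythrocytes (2% hematocrit, 0.05% parasitemia final) incubate 96 hours, 37 C, 5% CO2. Detection reagent added; reduced luminescence from the parasites' luciferase reporter flags inhibition.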
Pf growth 48h – Primary qHTS for delayed death inhibitors of the malarial parasite plastid, 48 hour incubation | P. falciparum luciferase growth in erythrocytes, 48 h | Potency, µM (highest dose often 28.7 µM), for inactives: top-dose activity change, negative = inhibition, most hits filed as inhibitors | 5.9% of 310,000 active | AID 504832, 2011; note: potency is the fitted concentration of half-maximal effect; % is set by controls: 0 for no effect and ±100 for the full control effect
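Growth was read as firefly luciferase luminescence after a 48 h, 37 C, 5% CO2 exposure of compounds to reporter-bearing P. falciparum cultures (0.1% parasitemia, 2% hematocrit final) in Albumax-supplemented RPMI 1640.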
Shiga inhibitor – A qHTS for Small Molecule Inhibitors of Shiga Toxin; Vero cells, Shiga toxin protein synthesis inhibition reporter; inhibition, % at 38.7 µM; 9.2% of 290,000 active; in the data active = inhibition mostly above about 28%, no sharp cut-off; inactive = mostly below about 43%; note: 0% is about no effect
Starred values were filed as active, the others as inactive; u = inconclusive; x = no result given; [ ] = remark or other dose. Unless noted, calls come from the whole dose curve; as a rule, active = well fitted inhibition curve with a large enough effect; inconclusive = small, poorly fitted or top-dose-only effect, or another doubt; inactive = no such curve, though single readings can be large or run the other way.

SMILES	HCMV inh	Cycloheximide cs	Pf growth 96h	Pf growth 48h	Shiga inhibitor
CCn1cc(C(=O)NCCC(C)C)c(=O)c2cc(S(=O)(=O)N(C)C3CCCCC3)ccc21	-3	x	x	x	x
Clc1ccc(CCNC(c2nnc(-c3ccccc3)o2)c2ccccc2Cl)cc1 (stereo not drawn)	3	x	x	x	x
C=CCOc1ccc(C2C(C(=O)c3ccco3)=C(O)C(=O)N2c2nnc(C)s2)cc1 (stereo not drawn)	-31	23*	49%	-13%	71*
O=C(c1ccc(NS(=O)(=O)c2ccc(Cl)c(Cl)c2)cc1)N1CCOCC1	0	x	5%	u	x
COc1ccccc1NC(=O)Nc1nc(CC(=O)NCc2ccccn2)cs1	-4	x	12%	-2%	x
CCCSc1ccc([C@H]2N[C@@](C)(C(=O)OC)[C@H]3C(=O)N(CC)C(=O)[C@@H]23)cc1	18	x	x	x	x
CCOc1ccc(OCCC(=O)Nc2ccccc2C(=O)NC2CC2)cc1	-7	x	x	x	x
Cn1c(SCC(O)c2ccccc2)nnc1-c1ccc2ccccc2c1 (stereo not drawn)	u	3	u	0%	-3
CCOc1ccc(NC(=O)c2ccccc2NC(=O)CNC2CCCC(C)C2C)cc1 (stereo not drawn)	-66*	x	x	x	x
CC(C)C[C@H]1C(=O)N2CCCC2[C@]2(O)O[C@](NC(=O)[C@@H]3C=C4c5cccc6[nH]c(Br)c(c56)C[C@H]4N(C)C3)(C(C)C)C(=O)N12 (stereo partly drawn)	x	x	u	3.4µM*	x
O=C(NC(=S)Nc1ccccc1N1CCCCC1)c1ccco1	-71*	-1	2%	0%	-4
CC(=O)N1c2ccc(S(=O)(=O)N3CCCC(C(=O)Nc4ccc(F)cc4)C3)cc2CC1C (stereo not drawn)	-68*	-3	-3%	u	-5
CCNc1nc(Oc2ccc(OCC(=O)OC)nn2)nc(N2CCOCC2)n1	23	x	x	x	x
COc1cc2c(cc1OC)C(COc1ccc(C(C)C)cc1)N(C(=O)COc1ccccc1)CC2 (stereo not drawn)	-7	x	x	x	x
CCCCOc1ccc(C2CC(=O)NC2=O)cc1 (stereo not drawn)	31	36*	x	42%	67*
COc1cc(C(=O)NCCN2CCN(C(=O)c3cc(OC)c(OC)c(OC)c3)CC2)cc(OC)c1OC	68	-3	-10%	40%	2
Cc1ccc(S(=O)(=O)c2nc(S(=O)(=O)c3ccc(C)cc3)c(NCc3ccco3)s2)cc1	-4	1	13µM*	u	27
Cc1ccccc1NC(=O)c1ccc(NC(=O)C2CC(=O)OC23CCCCC3)cc1 (stereo not drawn)	-11	-1	27%	13µM*	-8
CCN1CCN(C(C(=O)NC2CCCC2)c2ccc(Cl)cc2)CC1 (stereo not drawn)	5	0	12µM*	x	0
CCOC(=O)c1ccc(NC(=O)c2cc3cc(C)ccc3n2C)cc1	-21	x	x	x	x
CC(=O)Nc1ccc(-c2ccnc3c2CC(C(=O)Nc2ccccc2)O3)cc1 (stereo not drawn)	-15	x	x	x	x
N/C(=N\OC(=O)c1ccccc1Cl)c1cccnc1	168	38*	29%	61%	61*
Cn1cnc(S(=O)(=O)N2CCC(C(=O)Nc3ccc(F)cc3F)CC2)c1	-19	x	x	x	x
O=C(NCCc1csc(-c2cccc(F)c2)n1)c1ccc(Br)o1	-19	x	x	x	x
O=C(CSc1nnc(Cc2cc(=O)[nH]c(=O)[nH]2)n1-c1ccccc1)N1CCCCC1	31	-4	u	x	-2
SMILES	HCMV inh	Cycloheximide cs	Pf growth 96h	Pf growth 48h	Shiga inhibitor
Nc1ncnc2c1c(-c1ccc(Oc3ccccc3)cc1)cn2C1CCCC1	-64*	x	5.2µM*	8.3µM*	x
Cc1csc(NC(=O)c2sc3nc(-c4cccs4)ccc3c2N)n1	x	41*	9%	u	69*
OCCC1CN(Cc2ccccc2-c2ccco2)CCN1Cc1ccccc1 (stereo not drawn)	31	-2	9.3µM*	u	15
CCOC(=O)N1CCN(C(=O)CSc2nnc(COc3ccccc3)o2)CC1	13	-4	13%	-18%	13
COc1cccc(C(c2nnnn2Cc2ccccc2)N2CCC(n3c(=O)[nH]c4ccccc43)CC2)c1OC (stereo not drawn)	-70*	x	x	x	x
COc1ccc(C)cc1N(C(=O)c1snc(C(N)=O)c1N)C(C(=O)NC1CCCC1)c1ccc(F)cc1 (stereo not drawn)	-31	-3	21%	9.3µM*	11
Nc1nnc(-c2cn(-c3ccccc3)nc2-c2ccc(Cl)cc2)o1	-33	6	4.7µM*	3.7µM*	-2
COc1cc(NC(=O)CSc2nc3cc(C)ccc3cc2C)c(C(=O)O)cc1OC	-15	-5	9.3µM*	14%	-3
COc1ccccc1N=Nc1ccc(N)c(C)c1	38	32*	103%	96%	91
CCOc1ccc(N(CC(=O)Nc2ccccc2OC)S(=O)(=O)c2ccccc2)cc1	-87*	-4	73%	u	-15
Cc1ccc(C(=O)c2sc3nsc(C)c3c2N)cc1	91	86*	202%	x	155*
O=C(CN1CC(c2ccccc2)CC1=O)NCc1ccc(F)cc1 (stereo not drawn)	24	-3	4.1µM*	21%	-6
O=S(=O)(c1ccc(Cl)cc1)c1cnc(-c2cccnc2)nc1-c1ccccc1	4	-5	u	u	-15
O=[N+]([O-])c1cc(NCCO)c(N2CCCCCC2)c2nonc12	2	-2	u	x	2
CC(Sc1nc2c([nH]c3ccccc32)c(=O)n1-c1ccccc1)c1ccccc1 (stereo not drawn)	-83*	x	x	x	x
CC(NC(=O)C1CCCN1S(=O)(=O)c1ccccc1)c1ccccc1 (stereo not drawn)	54	3	2%	-4%	-5
CN(C)Cc1c(C(=O)N/N=C/C=C/c2ccccc2)nnn1-c1nonc1N	32	29*	-30%	-9%	-1
CN(C)c1cc[n+](CC(=O)c2ccc(-c3ccccc3)cc2)cc1	-95*	0	u	4.7µM*	-3
CCOC(=O)c1sc2nccc(N(C)C)c2c1N=CNOCc1c(F)cccc1Cl	-31	25*	u	x	35
CC(C)CNC(=O)CC(=O)N/N=C/c1ccc(F)cc1	24	-3	u	3%	7
CCS(=O)(=O)c1cccc(C(=O)N2CCN(c3nc4c(C)ccc(Cl)c4s3)CC2)c1	u	9	x	x	0
Cc1ccc(NS(=O)(=O)c2ccc(-c3csc(C)n3)s2)c(C)c1	0	8	36%	9%	17
OC1(c2ccccc2)CCN(Cc2ccccc2)C2CCCCC21 (stereo not drawn)	-32	-3	62%	10µM*	-2
C(=Cc1cnc2ccccc2n1)c1ccc2c(c1)OCO2	-81*	x	x	x	x
CC(=O)N/C(=C/c1ccc2c(c1)OCO2)C(=O)NCC(=O)O	-14	-5	-10%	8%	12
CN1CCN(c2ccc(Nc3cc4c(cn3)cc(-c3cccc(F)c3)n4C)cc2)CC1	-21	x	x	x	x
